Measurements published in PubChem BioAssay (NCI).
The panel holds about 79,000 compounds, 15% with a hit somewhere; the sample as a whole holds those more often. Activity calls are given as the source filed them. Rule as the data show it: active = growth inhibition above about 70%; inactive = the rest.

Assay: NCI Yeast Anticancer Drug Screen. Data for the mec2-1 strain (AID 157)
Conditions: S. cerevisiae mec2-1 strain, at 50.0 µM, active compounds read high
In short: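 Readout is yeast growth inhibition, normalised to vehicle-treated controls, in the mec2-1 strain exposed to compound.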

| Compound | growth inhibition |
| --- | --- |
| O=c1cc(NCc2cccc([N+](=O)[O-])c2)[nH]c(=O)[nH]1 | 8.2% (inactive) |
| CN(C)N=Nc1ccc(C(=O)N/N=C/c2ccccc2[N+](=O)[O-])cc1 | 1.2% (inactive) |
| COc1ccc(/C(C)=N/NC(N)=S)cc1OC | -17.9% (inactive) |
| CCCCCCCCCCCCCCCCCCCCCCCCCCCCCCCCCCCCSC(=N)N | 0.45% (inactive) |
| CCC1(C)C(=O)NC(=O)N1C(C)=O (stereo not given) | -21.4% (inactive) |
| CCSC1OC(C(COC(C)=O)OC(C)=O)C(OC(C)=O)C1NC(=O)OCc1ccccc1 (stereo not given) | 5.75% (inactive) |
| COC(=O)C1(C)CCCC2(C)c3cc(OC)ccc3C(=O)C(Cl)C12 (stereo not given) | 0.15% (inactive) |
| CCC1(CC)C(=O)N(C(=O)c2cc(OC)c(OC)c(OC)c2)N(C(=O)c2cc(OC)c(OC)c(OC)c2)C1=O | -0.1% (inactive) |
| C#CCOCC12C=CC(O1)C1C(=O)OCC12 (stereo not given) | 9.65% (inactive) |
| N=C(N)c1ccncc1 | 5.75% (inactive) |
| Cc1ccc(S(=O)(=O)N2CCC[C@@H]2C(=O)O[C@@H]2CCC3CC=CC32)cc1 (stereo not given in full) | -17.3% (inactive) |
| O=C(CCBr)Nc1ccccc1 | -15.2% (inactive) |
| O=C(/C=C\c1ccccc1)OCc1ccccc1CN1CCCCC1 | 11.7% (inactive) |
| C(=Nc1ccc(SSc2ccc(N=Cc3ccc4c(c3)OCO4)cc2)cc1)c1ccc2c(c1)OCO2 | 0.05% (inactive) |
| O=C(NCCN1CCCC1)NC1CCCCC1 | 2.35% (inactive) |
| N=c1nnc2ccc(Cl)cc2n1O | 4.7% (inactive) |
| Cc1cc(C)c(C#N)c(N)n1 | -12.8% (inactive) |
| CC(=O)CC(=O)NCC#N | 15.8% (inactive) |
| CS(=O)(=O)C(CCC(=O)c1cccs1)C(=O)c1ccccc1 (stereo not given) | 3.25% (inactive) |
| O=C(Cn1ccc(=O)[nH]c1=O)Nc1ccc(C(=O)O)c(O)c1 | -43.1% (inactive) |

| Compound | growth inhibition |
| --- | --- |
| O=C1c2ccccc2-c2nnc(-c3ccc(Cl)cc3)cc21 | -14.2% (inactive) |
| C#CC[N+](C)(CC#C)CC#C | 7.8% (inactive) |
| COC(=O)C1=CON2C3CC4CC(C3)CC(C4)C12C (stereo not given) | -30.6% (inactive) |
| COc1ccc(C(=O)/C=C/c2ccc(OCCCCCCCCCCOc3ccc(/C=C/C(=O)c4ccc(OC)cc4)cc3)cc2)cc1 | -14.8% (inactive) |
| FC(F)(F)c1nc(Cl)c2cn[nH]c2n1 | 39.6% (inactive) |
| CCCC1C(C#N)(C#N)C(C#N)=C(N)C1(C)C(C)=O (stereo not given) | 6.8% (inactive) |
| CCn1cc2c(=O)n3ncn(-c4ccc(Br)cc4)c3nc2n1 | 9.75% (inactive) |
| COc1ccc2cc1Oc1ccc(cc1)CC1c3c(cc(OC)c4c3Oc3cc5c(cc3O4)CCNC5C2)CCN1C (stereo not given) | -31.6% (inactive) |
| CCCCC/C(C)=C\CBr | -2.65% (inactive) |
| CCCCOC(=O)C12CCCCC1O2 (stereo not given) | -29.9% (inactive) |
| O=c1[nH]c(=O)n(C2CC(O)C(CO)O2)cc1/C=C/Br (stereo not given) | -9.25% (inactive) |
| O=C(Nc1ccc(S(=O)(=O)/N=c2\ncccn2C(=O)C(C(F)(F)F)C(F)(F)F)cc1)C(C(F)(F)F)C(F)(F)F | 11.9% (inactive) |
| c1ccc2c(-c3ccncc3)c3ccccc3cc2c1 | 2.6% (inactive) |
| CCN(C(=O)CCl)c1ccccc1 | 0.35% (inactive) |
| CN(C)NC(=O)CC#N | -1.55% (inactive) |
| COC(=O)C1C(O)C(C)C(OC(C)=O)C(C)/C=C\C=C(C)C(=O)Nc2c(C)c(OC(C)=O)c3c(c2O)C(=O)C(C)=C2OCOC(=C23)C(C)=CC(C)(O)C(O)C(C)C1O (stereo not given) | -18.8% (inactive) |
| O=C1C(C2CCCCC2)=C2OCC3COC2(O3)c2ccccc21 (stereo not given) | -16.6% (inactive) |
| O=C1Nc2ccccc2C1=Nc1cccc2ncccc12 | -7.75% (inactive) |
| COc1ccc(Cl)[n+]([O-])n1 | -4.15% (inactive) |
| Cc1ccsc1S(N)(=O)=O | -23.1% (inactive) |

Assay: NCI Yeast Anticancer Drug Screen. Data for the sgs1 mgt1 strain (AID 161);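 also: 0% = growth of cultures given vehicle only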
Conditions: S. cerevisiae sgs1 mgt1 strain, at 50.0 µM, active compounds read high
In short: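 Growth of a repair-deficient yeast mutant was monitored after compound treatment and expressed as inhibition relative to vehicle-treated cultures.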

| Compound | growth inhibition |
| --- | --- |
| O=c1cc(NCc2cccc([N+](=O)[O-])c2)[nH]c(=O)[nH]1 | 5.05% (inactive) |
| CN(C)N=Nc1ccc(C(=O)N/N=C/c2ccccc2[N+](=O)[O-])cc1 | -16.6% (inactive) |
| COc1ccc(/C(C)=N/NC(N)=S)cc1OC | 2.45% (inactive) |
| CCCCCCCCCCCCCCCCCCCCCCCCCCCCCCCCCCCCSC(=N)N | 3.8% (inactive) |
| CCC1(C)C(=O)NC(=O)N1C(C)=O (stereo not given) | -3.85% (inactive) |
| CCSC1OC(C(COC(C)=O)OC(C)=O)C(OC(C)=O)C1NC(=O)OCc1ccccc1 (stereo not given) | -4.5% (inactive) |
| COC(=O)C1(C)CCCC2(C)c3cc(OC)ccc3C(=O)C(Cl)C12 (stereo not given) | 6.45% (inactive) |
| CCC1(CC)C(=O)N(C(=O)c2cc(OC)c(OC)c(OC)c2)N(C(=O)c2cc(OC)c(OC)c(OC)c2)C1=O | -2.2% (inactive) |
| C#CCOCC12C=CC(O1)C1C(=O)OCC12 (stereo not given) | -12.8% (inactive) |
| N=C(N)c1ccncc1 | 8.45% (inactive) |
| Cc1ccc(S(=O)(=O)N2CCC[C@@H]2C(=O)O[C@@H]2CCC3CC=CC32)cc1 (stereo not given in full) | 10.2% (inactive) |
| O=C(CCBr)Nc1ccccc1 | -7.15% (inactive) |
| O=C(/C=C\c1ccccc1)OCc1ccccc1CN1CCCCC1 | 17.2% (inactive) |
| C(=Nc1ccc(SSc2ccc(N=Cc3ccc4c(c3)OCO4)cc2)cc1)c1ccc2c(c1)OCO2 | -0.95% (inactive) |
| O=C(NCCN1CCCC1)NC1CCCCC1 | 3.85% (inactive) |
| N=c1nnc2ccc(Cl)cc2n1O | 15.6% (inactive) |
| Cc1cc(C)c(C#N)c(N)n1 | -14.3% (inactive) |
| CC(=O)CC(=O)NCC#N | 23.9% (inactive) |
| CS(=O)(=O)C(CCC(=O)c1cccs1)C(=O)c1ccccc1 (stereo not given) | -6.65% (inactive) |
| O=C(Cn1ccc(=O)[nH]c1=O)Nc1ccc(C(=O)O)c(O)c1 | -24.9% (inactive) |

| Compound | growth inhibition |
| --- | --- |
| O=C1c2ccccc2-c2nnc(-c3ccc(Cl)cc3)cc21 | -18.2% (inactive) |
| C#CC[N+](C)(CC#C)CC#C | 13% (inactive) |
| COC(=O)C1=CON2C3CC4CC(C3)CC(C4)C12C (stereo not given) | -8.95% (inactive) |
| COc1ccc(C(=O)/C=C/c2ccc(OCCCCCCCCCCOc3ccc(/C=C/C(=O)c4ccc(OC)cc4)cc3)cc2)cc1 | -17% (inactive) |
| FC(F)(F)c1nc(Cl)c2cn[nH]c2n1 | -1.15% (inactive) |
| CCCC1C(C#N)(C#N)C(C#N)=C(N)C1(C)C(C)=O (stereo not given) | -18.7% (inactive) |
| CCn1cc2c(=O)n3ncn(-c4ccc(Br)cc4)c3nc2n1 | 3.2% (inactive) |
| COc1ccc2cc1Oc1ccc(cc1)CC1c3c(cc(OC)c4c3Oc3cc5c(cc3O4)CCNC5C2)CCN1C (stereo not given) | -12.2% (inactive) |
| CCCCC/C(C)=C\CBr | -7.1% (inactive) |
| CCCCOC(=O)C12CCCCC1O2 (stereo not given) | -12.8% (inactive) |
| O=c1[nH]c(=O)n(C2CC(O)C(CO)O2)cc1/C=C/Br (stereo not given) | -8.95% (inactive) |
| O=C(Nc1ccc(S(=O)(=O)/N=c2\ncccn2C(=O)C(C(F)(F)F)C(F)(F)F)cc1)C(C(F)(F)F)C(F)(F)F | -0.65% (inactive) |
| c1ccc2c(-c3ccncc3)c3ccccc3cc2c1 | 9.45% (inactive) |
| CCN(C(=O)CCl)c1ccccc1 | -0.1% (inactive) |
| CN(C)NC(=O)CC#N | -4.45% (inactive) |
| COC(=O)C1C(O)C(C)C(OC(C)=O)C(C)/C=C\C=C(C)C(=O)Nc2c(C)c(OC(C)=O)c3c(c2O)C(=O)C(C)=C2OCOC(=C23)C(C)=CC(C)(O)C(O)C(C)C1O (stereo not given) | 15.7% (inactive) |
| O=C1C(C2CCCCC2)=C2OCC3COC2(O3)c2ccccc21 (stereo not given) | -20.1% (inactive) |
| O=C1Nc2ccccc2C1=Nc1cccc2ncccc12 | -11.1% (inactive) |
| COc1ccc(Cl)[n+]([O-])n1 | -2% (inactive) |
| Cc1ccsc1S(N)(=O)=O | -10.6% (inactive) |
